Source: the supplement of paper PMC11001985
Unmarked numbers belong to inactive results.

These targets were tested with C#CCNC(=O)CCSSCCC(=O)NCCc1ccc(C=O)c(C=O)c1 (assay: lysine labeling ratio R10:1 (500 µM / 50 µM probe), SILAC-ABPP in living cells; higher = lower intrinsic lysine reactivity toward the probe, active = 2 or less). Settings: HeLa; probe concentrations 500 vs 50 µM.
Summary of the method: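 Forward and reverse SILAC label swaps were used with living light and heavy HeLa cells in PBS at room temperature, which were given an alkyne-tagged, disulfide-linked lysine probe at 50 µM or 500 µM. R is the per-lysine filtered median high-probe/low-probe MS1 peptide ratio, with the median then taken across both swap directions. Values are limited to 20.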

UniProt Q15149, sequence (Q15149 whole entry): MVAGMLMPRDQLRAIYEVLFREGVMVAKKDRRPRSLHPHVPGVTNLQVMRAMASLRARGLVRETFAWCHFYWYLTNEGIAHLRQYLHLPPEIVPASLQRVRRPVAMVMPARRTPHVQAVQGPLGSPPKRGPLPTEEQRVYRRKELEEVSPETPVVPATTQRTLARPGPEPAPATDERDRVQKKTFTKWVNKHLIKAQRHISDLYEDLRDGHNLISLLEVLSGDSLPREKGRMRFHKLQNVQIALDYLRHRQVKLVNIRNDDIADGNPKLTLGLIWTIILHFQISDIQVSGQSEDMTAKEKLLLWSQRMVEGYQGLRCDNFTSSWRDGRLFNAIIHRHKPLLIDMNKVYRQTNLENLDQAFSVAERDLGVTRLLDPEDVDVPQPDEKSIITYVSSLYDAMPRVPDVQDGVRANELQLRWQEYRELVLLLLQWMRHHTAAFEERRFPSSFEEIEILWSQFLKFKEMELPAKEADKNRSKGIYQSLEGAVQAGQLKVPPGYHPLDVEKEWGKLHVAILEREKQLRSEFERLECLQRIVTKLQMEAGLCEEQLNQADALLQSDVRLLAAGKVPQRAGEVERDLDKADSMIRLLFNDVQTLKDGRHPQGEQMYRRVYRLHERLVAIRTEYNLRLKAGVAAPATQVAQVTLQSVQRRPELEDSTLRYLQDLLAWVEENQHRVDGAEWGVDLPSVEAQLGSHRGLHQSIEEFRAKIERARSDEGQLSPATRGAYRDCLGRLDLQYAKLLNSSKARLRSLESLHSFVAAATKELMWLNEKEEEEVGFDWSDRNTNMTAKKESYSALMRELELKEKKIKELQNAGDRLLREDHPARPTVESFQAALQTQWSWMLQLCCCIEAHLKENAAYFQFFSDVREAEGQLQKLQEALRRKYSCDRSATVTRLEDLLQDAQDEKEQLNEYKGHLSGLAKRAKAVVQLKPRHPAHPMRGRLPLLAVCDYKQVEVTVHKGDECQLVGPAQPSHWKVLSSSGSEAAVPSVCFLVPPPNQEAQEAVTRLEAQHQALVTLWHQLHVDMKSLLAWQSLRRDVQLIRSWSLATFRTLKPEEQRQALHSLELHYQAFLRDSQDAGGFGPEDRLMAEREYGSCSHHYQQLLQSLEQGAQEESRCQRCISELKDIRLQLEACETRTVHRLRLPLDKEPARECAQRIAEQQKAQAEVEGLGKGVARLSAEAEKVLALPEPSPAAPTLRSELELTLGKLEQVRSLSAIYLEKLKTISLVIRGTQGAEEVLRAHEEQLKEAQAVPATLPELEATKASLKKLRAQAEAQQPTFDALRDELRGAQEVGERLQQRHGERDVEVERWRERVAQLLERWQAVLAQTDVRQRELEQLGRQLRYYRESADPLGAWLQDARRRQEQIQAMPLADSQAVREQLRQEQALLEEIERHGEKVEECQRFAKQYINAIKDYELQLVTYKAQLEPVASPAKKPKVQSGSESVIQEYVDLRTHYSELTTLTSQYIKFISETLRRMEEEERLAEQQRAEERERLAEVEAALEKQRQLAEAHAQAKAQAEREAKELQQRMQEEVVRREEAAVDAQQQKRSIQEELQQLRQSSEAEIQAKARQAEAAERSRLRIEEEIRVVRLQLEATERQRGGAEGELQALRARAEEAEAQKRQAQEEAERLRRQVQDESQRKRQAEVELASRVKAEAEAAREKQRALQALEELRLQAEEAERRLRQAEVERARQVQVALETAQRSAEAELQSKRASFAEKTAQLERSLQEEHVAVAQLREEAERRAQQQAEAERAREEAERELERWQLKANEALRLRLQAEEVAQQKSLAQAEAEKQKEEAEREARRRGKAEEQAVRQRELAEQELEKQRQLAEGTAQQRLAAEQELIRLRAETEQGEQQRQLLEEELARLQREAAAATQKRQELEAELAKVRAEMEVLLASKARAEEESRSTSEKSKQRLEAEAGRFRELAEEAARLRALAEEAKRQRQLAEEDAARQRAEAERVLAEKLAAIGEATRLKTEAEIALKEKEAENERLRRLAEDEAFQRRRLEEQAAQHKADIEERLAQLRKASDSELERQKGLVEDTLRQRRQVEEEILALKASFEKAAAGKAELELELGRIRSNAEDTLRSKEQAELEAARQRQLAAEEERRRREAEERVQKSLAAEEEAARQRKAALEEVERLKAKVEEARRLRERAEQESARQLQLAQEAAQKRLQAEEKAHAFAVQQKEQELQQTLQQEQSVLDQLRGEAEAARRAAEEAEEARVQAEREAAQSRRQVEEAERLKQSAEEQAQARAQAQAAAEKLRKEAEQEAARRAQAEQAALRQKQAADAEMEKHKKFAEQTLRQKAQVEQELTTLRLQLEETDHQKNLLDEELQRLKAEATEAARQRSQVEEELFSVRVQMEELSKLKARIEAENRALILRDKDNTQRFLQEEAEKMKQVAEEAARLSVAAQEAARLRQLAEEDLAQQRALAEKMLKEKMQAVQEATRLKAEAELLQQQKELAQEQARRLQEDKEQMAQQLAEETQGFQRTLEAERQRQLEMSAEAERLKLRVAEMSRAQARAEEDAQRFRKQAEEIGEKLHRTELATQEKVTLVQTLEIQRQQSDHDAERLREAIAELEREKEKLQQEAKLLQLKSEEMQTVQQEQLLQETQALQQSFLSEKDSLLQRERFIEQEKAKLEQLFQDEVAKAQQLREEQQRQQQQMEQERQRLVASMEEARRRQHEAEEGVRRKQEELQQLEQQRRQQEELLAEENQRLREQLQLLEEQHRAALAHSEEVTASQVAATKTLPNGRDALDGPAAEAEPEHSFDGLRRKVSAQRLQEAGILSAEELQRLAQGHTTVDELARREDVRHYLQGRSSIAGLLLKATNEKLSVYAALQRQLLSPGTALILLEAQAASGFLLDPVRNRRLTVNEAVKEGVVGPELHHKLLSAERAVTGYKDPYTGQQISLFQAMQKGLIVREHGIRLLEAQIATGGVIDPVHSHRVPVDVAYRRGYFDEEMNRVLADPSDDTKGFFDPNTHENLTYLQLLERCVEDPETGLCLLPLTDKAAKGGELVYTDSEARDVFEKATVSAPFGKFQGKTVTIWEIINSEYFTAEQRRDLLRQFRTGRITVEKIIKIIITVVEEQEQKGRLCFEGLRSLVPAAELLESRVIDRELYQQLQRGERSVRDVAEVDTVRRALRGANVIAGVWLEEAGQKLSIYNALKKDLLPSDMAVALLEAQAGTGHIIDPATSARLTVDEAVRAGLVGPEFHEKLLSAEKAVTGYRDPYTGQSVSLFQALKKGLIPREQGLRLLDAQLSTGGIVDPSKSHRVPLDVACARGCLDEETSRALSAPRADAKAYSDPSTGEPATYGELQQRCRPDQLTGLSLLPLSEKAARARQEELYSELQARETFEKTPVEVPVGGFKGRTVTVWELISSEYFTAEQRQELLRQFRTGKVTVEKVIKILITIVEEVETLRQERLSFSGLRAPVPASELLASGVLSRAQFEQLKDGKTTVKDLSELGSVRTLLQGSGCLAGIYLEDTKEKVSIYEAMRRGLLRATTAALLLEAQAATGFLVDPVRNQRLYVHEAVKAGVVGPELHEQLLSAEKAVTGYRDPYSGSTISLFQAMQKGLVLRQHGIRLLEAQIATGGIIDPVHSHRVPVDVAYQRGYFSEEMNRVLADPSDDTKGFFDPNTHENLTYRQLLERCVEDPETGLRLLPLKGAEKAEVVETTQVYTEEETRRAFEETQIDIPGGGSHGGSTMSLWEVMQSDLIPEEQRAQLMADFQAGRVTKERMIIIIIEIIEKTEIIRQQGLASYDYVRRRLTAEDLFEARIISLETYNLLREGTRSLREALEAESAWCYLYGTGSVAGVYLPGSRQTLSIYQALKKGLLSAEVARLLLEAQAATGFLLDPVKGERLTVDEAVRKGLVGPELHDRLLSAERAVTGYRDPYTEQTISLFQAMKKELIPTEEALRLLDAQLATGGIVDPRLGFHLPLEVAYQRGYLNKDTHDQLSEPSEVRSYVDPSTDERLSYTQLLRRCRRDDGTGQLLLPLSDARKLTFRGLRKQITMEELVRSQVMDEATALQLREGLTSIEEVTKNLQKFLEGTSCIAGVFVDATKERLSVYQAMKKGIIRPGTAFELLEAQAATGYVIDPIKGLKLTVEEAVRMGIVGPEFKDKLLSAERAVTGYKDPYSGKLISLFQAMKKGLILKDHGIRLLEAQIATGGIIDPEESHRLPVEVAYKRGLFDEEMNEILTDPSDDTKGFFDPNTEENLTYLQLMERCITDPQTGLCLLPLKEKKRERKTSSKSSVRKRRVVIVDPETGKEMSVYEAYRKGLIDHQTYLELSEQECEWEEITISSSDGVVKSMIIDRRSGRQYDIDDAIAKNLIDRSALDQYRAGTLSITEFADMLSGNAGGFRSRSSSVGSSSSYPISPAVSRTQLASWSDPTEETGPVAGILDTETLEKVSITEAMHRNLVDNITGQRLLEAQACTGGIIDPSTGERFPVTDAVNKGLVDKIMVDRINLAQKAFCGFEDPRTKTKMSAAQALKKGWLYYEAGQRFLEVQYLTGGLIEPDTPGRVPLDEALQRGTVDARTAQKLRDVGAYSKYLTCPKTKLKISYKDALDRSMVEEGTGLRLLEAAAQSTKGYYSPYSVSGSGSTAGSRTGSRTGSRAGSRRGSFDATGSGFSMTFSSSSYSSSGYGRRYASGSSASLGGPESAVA
UniProt P22626, sequence (P22626 whole entry): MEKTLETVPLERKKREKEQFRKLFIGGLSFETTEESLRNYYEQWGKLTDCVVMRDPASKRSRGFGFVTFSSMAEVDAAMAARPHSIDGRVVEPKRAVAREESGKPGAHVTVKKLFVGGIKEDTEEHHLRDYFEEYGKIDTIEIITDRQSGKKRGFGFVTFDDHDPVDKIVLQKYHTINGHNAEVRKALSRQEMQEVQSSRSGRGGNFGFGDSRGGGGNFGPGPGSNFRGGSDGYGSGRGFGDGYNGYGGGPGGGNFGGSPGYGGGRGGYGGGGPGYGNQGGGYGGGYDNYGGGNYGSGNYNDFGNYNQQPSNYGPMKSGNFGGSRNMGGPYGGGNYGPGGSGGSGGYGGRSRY
UniProt P61077, sequence (P61077 whole entry): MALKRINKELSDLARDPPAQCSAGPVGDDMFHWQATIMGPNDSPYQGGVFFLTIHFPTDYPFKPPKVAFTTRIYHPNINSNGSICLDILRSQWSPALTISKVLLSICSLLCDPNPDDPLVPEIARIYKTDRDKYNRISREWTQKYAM

Row | Target | lysine labeling ratio R10:1
1 | CD63 (lysine site: K194) (UniProt P08962) | 2.39
2 | CDH13 (lysine site: K74) (UniProt P55290) | 5.06
3 | SCARB2 (lysine site: K129) (UniProt Q14108) | 5.93
4 | DCTN2 (lysine site: K65) (UniProt Q13561) | 1.14 (active)
5 | F11R (lysine site: K47) (UniProt Q9Y624) | 5.07
6 | UniProt Q15149 (lysine site: K581) | 3.7
7 | UniProt P25705 (lysine site: K194) | 1.81 (active)
8 | LAMB1 (lysine site: K158) (UniProt P07942) | 1.78 (active)
9 | MYH9 (lysine site: K1862) (UniProt P35579) | 2.81
10 | ALCAM (lysine site: K87) (UniProt Q13740) | 1.41 (active)
11 | ANXA2 (lysine site: K49) (UniProt P07355) | 3.95
12 | PSMA2 (lysine site: K53) (UniProt P25787) | 2.94
13 | TKT (lysine site: K204) (UniProt P29401) | 10.2
14 | ITGA5 (lysine site: K978) (UniProt P08648) | 4.71
15 | ARPC2 (lysine site: K186) (UniProt O15144) | 1.46 (active)
16 | LAMA5 (lysine site: K1854) (UniProt O15230) | 3.02
17 | UniProt Q15149 (lysine site: K4205) | 1.51 (active)
18 | UniProt P22413 (lysine site: K448) | 0.527 (active)
19 | EGFR (lysine site: K226) (UniProt P00533) | 11
20 | SLC39A6 (lysine site: K143) (UniProt Q13433) | 4.18

Row | Target | lysine labeling ratio R10:1
21 | UniProt Q96TA1 (lysine site: K430) | 1.69 (active)
22 | ITGB1 (lysine site: K551) (UniProt P05556) | 5.51
23 | CKAP4 (lysine site: K405) (UniProt Q07065) | 1.2 (active)
24 | SPTAN1 (lysine site: K1838) (UniProt Q13813) | 0.73 (active)
25 | UniProt O60245 (lysine site: K223) | 5.15
26 | HNRNPL (lysine site: K302) (UniProt P14866) | 1.66 (active)
27 | HNRNPA2B1 (lysine site: K120) (UniProt P22626) | 5.33
28 | IQGAP1 (lysine site: K368) (UniProt P46940) | 3.38
29 | LAMB2 (lysine site: K1720) (UniProt P55268) | 5.02
30 | HEXB (lysine site: K517) (UniProt P07686) | 2.41
31 | SPTBN1 (lysine site: K1249) (UniProt Q01082) | 4.92
32 | PEBP1 (lysine site: K113) (UniProt P30086) | 2.7
33 | IGF1R (lysine site: K667) (UniProt P08069) | 1.28 (active)
34 | UniProt P61077 (lysine site: K8) | 3.43
35 | FAT4 (lysine site: K3828) (UniProt Q6V0I7) | 5.8
36 | UniProt Q99623 (lysine site: K147) | 3.43
37 | SERBP1 (lysine site: K303) (UniProt Q8NC51) | 2.74
38 | FLNB (lysine site: K681) (UniProt O75369) | 2.09
39 | UniProt P35908 (lysine site: K580) | 5.72
40 | HSP90B1 (lysine site: K630) (UniProt P14625) | 2.66
